Only some compounds are listed: those with a hit (about 3.5% of all), similar ones and a draw of the others.
GPR151 ag: activates the human receptor GPR151; Q8TDV0; PathHunter beta-arrestin GPR151 cells, luminescence; activation, % at 11.2 µM; 650,000 tested, 1% active; AID 1508602; in the data active means activation above about 4.9%;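 further: 0% = median of compound wells and 100% = cells with positive control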
Target sequence (Q8TDV0 whole entry, looked up): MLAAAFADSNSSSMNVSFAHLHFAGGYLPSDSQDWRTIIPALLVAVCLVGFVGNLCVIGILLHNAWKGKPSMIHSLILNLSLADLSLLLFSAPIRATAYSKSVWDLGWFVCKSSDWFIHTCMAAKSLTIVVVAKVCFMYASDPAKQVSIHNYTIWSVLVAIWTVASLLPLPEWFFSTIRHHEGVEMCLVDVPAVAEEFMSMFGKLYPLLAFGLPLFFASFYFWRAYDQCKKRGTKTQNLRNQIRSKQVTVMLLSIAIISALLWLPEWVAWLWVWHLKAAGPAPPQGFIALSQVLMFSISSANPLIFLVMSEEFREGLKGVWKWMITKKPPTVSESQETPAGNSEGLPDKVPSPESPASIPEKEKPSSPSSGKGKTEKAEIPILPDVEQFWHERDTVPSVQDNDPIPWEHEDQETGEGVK
FBW7 activator: human FBW7 E3 ligase activation, primary screen. 650,000 tested, 0.13% active. normalized activity (activation), % at 26.1 µM. Q969H0. AlphaScreen FBW7–phospho-cyclin E peptide binding, activator screen; in the data active means normalized activity above about 1.9%;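 further: purified mutant Fbw7 with reduced substrate affinity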
TEAD-YAP inh: TEAD-YAP interaction inhibition | 640,000 tested, 1.4% active | HEK-TIYL cells, TEAD-Gal4/YAP UAS-luciferase luminescence | inhibition, % at 9.12 µM; in the data active means inhibition above about 32%;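 further: 0% = median of test compound wells and 100% = reference inhibitor wells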
MITF primary: inhibitors of human MITF. AID 1259374. 650,000 tested, 0.91% active. AlphaScreen MITF homodimerization, bead proximity signal. O75030. inhibition, % at 2.6 µM; in the data active means inhibition above about 50%;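 further: 0% = vehicle wells with protein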
MITF confirm: human MITF inhibition, confirmation; 4,700 tested, 16% active; shares compounds with MITF primary; AlphaScreen MITF homodimerization, biotin/His-MITF beads; inhibition, % at 2.6 µM;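 active means inhibition above a cutoff derived from the DMSO control wells, cut at about 28% in these data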;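 further: 0% = MITF dimer wells with DMSO only; inhibitors lower the bead chemiluminescence by keeping MITF from dimerizing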
AS interf DR: counter-screen: compounds optically interfering with AlphaScreen. shares compounds with MITF primary. AlphaScreen optical interference counterscreen, cell-free. IC50, µM. 480 tested, 6% active; call rule not given here
AlphaScreen intf2: AlphaScreen optical interference, counter-screen; AID 1259376; LysRS AlphaScreen counterscreen, signal interference, triplicate; inhibition, % at 2.6 µM; 4,700 tested, 7.6% active; shares compounds with MITF primary;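 active means inhibition above a cutoff derived from the DMSO control wells, cut at about 30% in these data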
* = called active by the depositor.

Results for Cc1ccc(-c2noc(C3CCN(S(=O)(=O)c4ccc5c(c4)OCCO5)CC3)n2)o1 ?
GPR151 ag: -0.4; FBW7 activator: 0.0; TEAD-YAP inh: 6.0; MITF primary: 63.4*; MITF confirm: 7.7; AlphaScreen intf2: 16.7

How did Fc1ccc(-c2cc3nc4c(c(N5CCOCC5)n3n2)CCC4)cc1 do in these assays?
GPR151 ag: 0.7; FBW7 activator: 0.5; TEAD-YAP inh: 4.9; MITF primary: 5.7

How did Cc1cc(NC(=O)c2ccc(S(=O)(=O)N3CCCC3)cc2)no1 do in these assays?
GPR151 ag: -0.2; FBW7 activator: -0.1; TEAD-YAP inh: -4.8; MITF primary: 5.2

Results for O=C(O)C1CC=CCC1C(=O)Nc1nncs1 (stereo not given) ?
GPR151 ag: 2.5; FBW7 activator: -0.1; TEAD-YAP inh: 1.9; MITF primary: 53.0*; MITF confirm: 48.4*; AS interf DR: >6.48; AlphaScreen intf2: -3.7

Results for COc1cc(CN2CCN(c3ccccn3)CC2)ccc1O ?
GPR151 ag: -2.0; FBW7 activator: 0.1; TEAD-YAP inh: 0.8; MITF primary: 53.7*; MITF confirm: -3.4; AlphaScreen intf2: 2.5

Results for CC(=O)Nc1ccc(S(=O)(=O)N2CCN(Cc3ccccc3C(F)(F)F)CC2)cc1 ?
GPR151 ag: 0.7; FBW7 activator: -0.1; TEAD-YAP inh: 1.3; MITF primary: 69.6*; MITF confirm: 4.2; AlphaScreen intf2: 7.0

How did C=CCn1c(-c2ccccc2)cnc1SCC(=O)Nc1ccccc1 do in these assays?
GPR151 ag: 0.5; FBW7 activator: -0.5; TEAD-YAP inh: 23.2; MITF primary: 15.3

Results for COc1cc(OC)cc(C(=O)N2CCN(Cc3ccc(Cl)cc3)CC2)c1 ?
GPR151 ag: -1.0; FBW7 activator: -0.1; TEAD-YAP inh: 10.3; MITF primary: 57.7*; MITF confirm: 27.0; AlphaScreen intf2: 14.6

How did COc1ccc(Nc2cnn(C34CC5CC(CC(C5)C3)C4)c(=O)c2Cl)c(OC)c1 do in these assays?
GPR151 ag: 1.4; FBW7 activator: -0.3; TEAD-YAP inh: 5.8; MITF primary: 0.2

What do the screens show for `S=C(c1cn(CCOc2ccccc2)c2ccccc12)N1CCCC1`?
GPR151 ag: 0.5; FBW7 activator: -0.3; TEAD-YAP inh: -9.0; MITF primary: -2.3

Results for CC(=O)N1CCN(c2ccc(NC(=S)NC(=O)c3ccccc3)cc2)CC1 ?
GPR151 ag: 0.1; FBW7 activator: 0.0; TEAD-YAP inh: -7.2; MITF primary: 51.7*; MITF confirm: 7.7; AlphaScreen intf2: 19.7

What do the screens show for `CCOc1ccc(C(=O)Nc2ccc3c(c2)CC(=O)N3CC)cc1`?
GPR151 ag: 1.6; FBW7 activator: 0.0; TEAD-YAP inh: -2.5; MITF primary: -2.9

How did Cc1cc(C)cc(NS(=O)(=O)c2c[nH]c3ccc([N+](=O)[O-])cc23)c1 do in these assays?
GPR151 ag: 0.5; FBW7 activator: 0.2; TEAD-YAP inh: -6.2; MITF primary: 7.4

What do the screens show for `O=C(C1CCCN(Cc2cccc(F)c2)C1)N1CCCCCC1` (stereo not given)?
GPR151 ag: -0.2; FBW7 activator: 0.3; TEAD-YAP inh: 4.7; MITF primary: 47.8

How did CC1=C(C(=O)OCCc2ccccc2)C(c2ccccc2F)C2=C(CC(c3cccs3)CC2=O)N1 (stereo not given) do in these assays?
GPR151 ag: -1.2; FBW7 activator: 0.1; TEAD-YAP inh: -9.1; MITF primary: 2.2

How did CC(C)N1CCN(C(=O)c2ccco2)CC1 do in these assays?
GPR151 ag: 0.5; FBW7 activator: 0.0; TEAD-YAP inh: 3.3; MITF primary: 50.6*; MITF confirm: 1.8; AlphaScreen intf2: 0.9

Results for CN(C)c1ccc(NC2CC(=O)N(c3ccc(O)cc3)C2=O)cc1 (stereo not given) ?
GPR151 ag: 1.9; FBW7 activator: -0.5; TEAD-YAP inh: 11.9; MITF primary: 71.2*; MITF confirm: 30.3*; AlphaScreen intf2: 31.0*

What do the screens show for `CN1CCN(C(=O)C2CCCN(S(=O)(=O)c3ccccc3[N+](=O)[O-])C2)CC1` (stereo not given)?
GPR151 ag: 3.8; FBW7 activator: 0.0; TEAD-YAP inh: 1.5; MITF primary: 82.4*; MITF confirm: 9.6; AlphaScreen intf2: 15.2

How did CC(C)n1c(Nc2ccc(N3CCOCC3)cc2)nc2c(Nc3ccc(N4CCOCC4)cc3)ncnc21 do in these assays?
GPR151 ag: -1.3; FBW7 activator: 0.2; TEAD-YAP inh: 11.1; MITF primary: 13.3

How did O=C1CCCN1CCCNCC(=O)N1c2ccccc2Sc2ccccc21 do in these assays?
GPR151 ag: -0.6; FBW7 activator: -0.1; TEAD-YAP inh: 3.4; MITF primary: 75.9*; MITF confirm: -16.4; AlphaScreen intf2: -0.8

How did C/C(=N\NC(=O)c1cccs1)C1CC1 do in these assays?
GPR151 ag: -2.2; FBW7 activator: -0.1; TEAD-YAP inh: -63.2; MITF primary: 3.6

What do the screens show for `Clc1ccccc1CN1CCN(C2CCCC2)CC1`?
GPR151 ag: -0.9; FBW7 activator: -0.1; TEAD-YAP inh: 4.7; MITF primary: 73.6*; MITF confirm: 19.2; AlphaScreen intf2: 16.2

How did CN1C(=O)N(C)C2OC(C3OC4C(O3)N(C)C(=O)N4C)OC21 (stereo not given) do in these assays?
GPR151 ag: -0.2; FBW7 activator: 0.1; TEAD-YAP inh: 1.9; MITF primary: 54.7*; MITF confirm: 8.4; AlphaScreen intf2: 11.0

What do the screens show for `COC(=O)N/N=C/c1cccc(C(F)(F)F)c1`?
GPR151 ag: -0.3; FBW7 activator: -0.2; TEAD-YAP inh: -12.8; MITF primary: -5.3

Results for Cc1ccc(/C(O)=C2/C(=O)C(=O)N(CCC(=O)O)C2c2cccc([N+](=O)[O-])c2)cc1 (stereo not given) ?
GPR151 ag: 0.2; FBW7 activator: 0.8; TEAD-YAP inh: -7.9; MITF primary: 19.8

Results for CC1(C)CC(NC(=O)C(=O)NN)CC(C)(C)N1 ?
GPR151 ag: 2.4; FBW7 activator: -0.2; TEAD-YAP inh: 4.8; MITF primary: 8.5

What do the screens show for `O=C(CCC(=O)Nc1ccc(F)cc1)N/N=C/c1ccc(Br)cc1`?
GPR151 ag: 3.0; FBW7 activator: 0.0; TEAD-YAP inh: -4.5; MITF primary: -0.6

Results for Brc1c(OCCCCn2ccnc2)ccc2ccccc12 ?
GPR151 ag: -2.1; FBW7 activator: 0.2; TEAD-YAP inh: -20.1; MITF primary: 78.0*; MITF confirm: -11.1; AlphaScreen intf2: -3.0

Results for CCOCCCNCC(=O)Nc1ccccc1N1CCOCC1 ?
GPR151 ag: -1.1; FBW7 activator: 0.1; TEAD-YAP inh: -3.7; MITF primary: 51.4*; MITF confirm: 5.8; AlphaScreen intf2: 9.9

How did O=C(N1CCCCC1)N1CCN(S(=O)(=O)N2CCOCC2)CC1 do in these assays?
GPR151 ag: 0.7; FBW7 activator: -0.3; TEAD-YAP inh: -4.2; MITF primary: -7.9

Source: PubChem
